These results are taken from the supplement of paper PMC10720658.

The structures appear in SMILES notation. ± gives the standard deviation of the averaged measurements.

This experiment has as its system AEK1 (Tb927.3.2440). Put plainly: percent reduction in TR-FRET probe signal relative to DMSO control; higher = stronger displacement of ATP-site probe (binding). The settings on record: 1 µM; incubation time 1 h.
As to `CCOc1cc(C(=O)N2CCC(N3CCN(C)CC3)CC2)ccc1Nc1ncc2c(n1)N(C1CCCC1)c1ccccc1C(=O)N2C`, the “percent reduction in TR-FRET probe signal” value (from here on “percent reduction”) is -3.15 ± 9.5%.

Consider `CN1CCN(c2ccc(C(=O)Nc3n[nH]c4ccc(Cc5cc(F)cc(F)c5)cc34)c(NC3CCOCC3)c2)CC1` [Entrectinib (RXDX-101)], for which the “percent reduction” value was -3.42 ± 2.4%. As to `COC(=O)c1ccc2c(c1)NC(=O)/C2=C(\Nc1ccc(N(C)C(=O)CN2CCN(C)CC2)cc1)c1ccccc1` [Nintedanib (BIBF 1120)], the “percent reduction” value stood at 9.58 ± 14%. As to `Cc1nc(Nc2ncc(C(=O)Nc3c(C)cccc3Cl)s2)cc(N2CCN(CCO)CC2)n1` [Dasatinib], the “percent reduction” value was 10.6 ± 19%. As for `Cc1c[nH]c(-c2cnc(NCCNc3ccc(C#N)cn3)nc2-c2ccc(Cl)cc2Cl)n1.Cl`, the figure is -2.62 ± 8.5%.

Consider `CC(C)[C@H](CO)Nc1nc(Nc2cccc(Cl)c2)c2ncn(C(C)C)c2n1` [Purvalanol A], for which the “percent reduction” value came to 4.44 ± 18%. For the compound `CCO.N#CC(=C(\N)Sc1ccccc1N)/C(C#N)=C(/N)Sc1ccccc1N`, the “percent reduction” value worked out at 0.443 ± 7.1%.

Turning to `CC(C)(C#N)c1ccc(N2C(=O)OCc3cnc4ccc(-c5cnc6ccccc6c5)cc4c32)cc1`, the “percent reduction” value is -6.23 ± 1.2%. To `O=c1ncn2nc(Sc3ccc(F)cc3F)ccc2c1-c1c(Cl)cccc1Cl` belongs 9.39 ± 14%; to `C#Cc1cccc(Nc2ncnc3cc(OC)c(OCCCCCCC(=O)NO)cc23)c1`, -2.76 ± 13%. To `CNC(=O)CN1CCC(Oc2cc3c(Nc4cccc(Cl)c4F)ncnc3cc2OC)CC1` [Sapitinib (AZD8931)] belongs -5.78 ± 5.4%; to `Cn1cc(-c2[nH]c3cc(NC(=O)[C@H](N)C4CCCCC4)cc4c3c2C=NNC4=O)cn1`, 76.9 ± 6.5%; to `CC1=C(C(=O)Nc2cc3cn[nH]c3cc2F)C(c2ccc(C(F)(F)F)cc2)CC(=O)N1` (stereo not drawn), -2.47 ± 11%. In the case of `Cc1cnc(Nc2ccc(F)cc2Cl)nc1-c1c[nH]c(C(=O)N[C@H](CO)c2cccc(Cl)c2)c1`, the “percent reduction” value worked out at 9.02 ± 15%. With `O=c1c(O)c(-c2ccc(O)c(O)c2)oc2cc(O)cc(O)c12` [Quercetin], the “percent reduction” value amounted to 8.35 ± 5.3%.

In the case of `COc1cc2ncnc(Nc3ccc(O)c(Br)c3)c2cc1OC`, the “percent reduction” value is -7.2 ± 7.7%. For `COc1ccc2c(c1)c(C1=C(c3c[nH]c4ccccc34)C(=O)NC1=O)cn2CCCN(C)C`, the “percent reduction” value was 4.65 ± 14%. On to `O=c1sn(-c2cccc3ccccc23)c(=O)n1Cc1ccccc1` [Tideglusib], for which the “percent reduction” value is -35 ± 6.7%. As for `C[C@]1(O)C[C@@H](c2nc(-c3ccc4ccc(-c5ccccc5)nc4c3)c3c(N)nccn32)C1` [OSI-906 (Linsitinib)], the figure is -6.09 ± 6%; as for `O=C(c1ccc(Nc2nccc(-c3cc4ccccc4s3)n2)cc1)N1CCC(N2CCCC2)CC1` [IKK-16 (IKK Inhibitor VII)], 4.07 ± 9.4%. As to `Cc1ccc(-n2nc(C(C)(C)C)cc2NC(=O)Nc2ccc(OCCN3CCOCC3)c3ccccc23)cc1` [BIRB 796 (Doramapimod)], the “percent reduction” value amounted to 1.12 ± 5.4%.

Regarding `CC1(COc2ccc3c(c2)ncn3-c2ccc3cccc(N4CCC(N)CC4)c3n2)COC1`, the “percent reduction” value was 18.8 ± 11%. Regarding `CN1CCN(c2ccc3nc(-c4c(N)c5c(F)cccc5[nH]c4=O)[nH]c3c2)CC1` [Dovitinib (TKI-258, CHIR-258)], the “percent reduction” value is 16.9 ± 16%. Turning to `COC(=O)Nc1ccc(-c2nc(N3CCOCC3)c3cnn(C4CCN(C(=O)OC)CC4)c3n2)cc1`, the “percent reduction” value is -6.41 ± 11%.

`O=C(NOC[C@H](O)CO)c1ccc(F)c(F)c1Nc1ccc(I)cc1F`: the “percent reduction” value is -3.89 ± 11%. On to `CCCCCCCCc1ccc(CCC(N)(CO)CO)cc1.Cl` [Fingolimod (FTY720) HCl], for which the “percent reduction” value is -8.59 ± 6.3%. To `COc1cc2c(Oc3ccc(NC(=O)C4(C(=O)Nc5ccc(F)cc5)CC4)cc3F)ccnc2cc1OCCCN1CCOCC1` belongs 56 ± 11%. Consider `Cc1[nH]c(/C=C2\C(=O)Nc3ccccc32)c(C)c1CCC(=O)O` [TSU-68 (SU6668, Orantinib)], for which the “percent reduction” value was found to be 1.55 ± 4%. As for `O=C1Nc2ccc(I)cc2/C1=C/c1cc(Br)c(O)c(Br)c1`, the “percent reduction” value turned out to be 8.22 ± 8.7%.

For the compound `CCS(=O)(=O)Nc1ccc2c(c1)/C(=C(/Nc1ccc(CN3CCCCC3)cc1)c1ccccc1)C(=O)N2` [Hesperadin], the “percent reduction” value came to 97.4 ± 5.1%. With `COc1cc(Nc2ncc(F)c(Nc3ccc4c(n3)NC(=O)C(C)(C)O4)n2)cc(OC)c1OC.O=S(=O)(O)c1ccccc1`, the “percent reduction” value stood at 85.4 ± 8%. In the case of `CNC(=O)Nc1ccc(-c2nc(N3CC4CCC(C3)O4)c3cnn(C4CCC5(CC4)OCCO5)c3n2)cc1`, the “percent reduction” value is -1.55 ± 9.3%. As for `COc1cc(C(=O)NC2CCN(C)CC2)ccc1Nc1ncc2c(n1)N(C1CCCC1)CC(F)(F)C(=O)N2C`, the “percent reduction” value is -5 ± 7%.

With `Cc1nc(Nc2cnn(C3CCNCC3)c2)nc2c1N(C)C(=O)c1cc3ccccc3cc1N2C`, the “percent reduction” value is -10.5 ± 7.1%. With `Cc1[nH]c(/C=C2\C(=O)Nc3ccc(S(=O)(=O)Cc4c(Cl)cccc4Cl)cc32)c(C)c1C(=O)N1CCC[C@@H]1CN1CCCC1`, the “percent reduction” value was -5.64 ± 15%. `O=C(NCc1ccccc1)c1csc(Nc2ccncn2)n1` [Thiazovivin]: the “percent reduction” value came to 10.4 ± 11%. As for `CC[C@@H]1C(=O)N(C)c2cnc(Nc3ccc(C(=O)NC4CCN(C)CC4)cc3OC)nc2N1C1CCCC1`, the figure is -1.92 ± 12%. On to `O=C1Nc2cc(Br)ccc2/C1=C1/Nc2ccccc2/C1=N\O`, for which the “percent reduction” value worked out at 2.19 ± 11%.
